Reference: PubChem BioAssay AID1851 (National Center for Advancing Translational Sciences (NCATS), 2009)
The whole screen tested about 16,000 compounds, of which about 2,600 (16%) were called active. Another 20% or so got no clear call; they are omitted. A selection follows. A number with no mark means an inactive call. Calls come from the whole dose curve; as a rule, active = well fitted curve in the direction sought with a large enough effect; inconclusive = small, poorly fitted or top-dose-only effect, or effect the other way; inactive = no such curve, though single readings can be large or run the other way.

Each compound was assayed against Cytochrome P450 2D6 (Homo sapiens) (UniProt P10635) (assay: Cytochrome panel assay with activity outcomes). Conditions: recombinant CYP, pro-luciferin dealkylation, luminescence, p450-cyp2d6; series mostly up to 57.1 µM.
% is set by controls: 0 for no effect and ±100 for the full control effect.

Sequence of Cytochrome P450 2D6 (Homo sapiens) (P10635 whole entry, looked up): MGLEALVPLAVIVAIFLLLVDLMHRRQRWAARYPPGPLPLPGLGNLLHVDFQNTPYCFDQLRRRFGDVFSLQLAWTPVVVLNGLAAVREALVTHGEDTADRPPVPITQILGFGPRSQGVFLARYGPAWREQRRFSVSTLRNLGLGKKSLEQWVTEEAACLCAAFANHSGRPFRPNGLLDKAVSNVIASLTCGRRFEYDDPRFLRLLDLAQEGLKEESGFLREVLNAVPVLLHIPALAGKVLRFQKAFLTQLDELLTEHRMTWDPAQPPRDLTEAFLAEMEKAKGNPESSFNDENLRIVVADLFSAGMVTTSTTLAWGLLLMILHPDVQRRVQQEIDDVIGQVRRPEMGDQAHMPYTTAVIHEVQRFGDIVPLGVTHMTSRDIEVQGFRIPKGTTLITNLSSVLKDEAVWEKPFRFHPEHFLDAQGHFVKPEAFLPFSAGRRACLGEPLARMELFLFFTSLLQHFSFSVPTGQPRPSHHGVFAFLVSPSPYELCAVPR

| Compound | AC50 | activity, negative = inhibition |
| --- | --- | --- |
| CCCN(CCC)CCNC(=O)C1CCCN(S(=O)(=O)c2ccc3c(c2)oc(=O)n3C)C1 (stereo unspecified) | inactive |  |
| CCN1CCC[C@@H]1CNC(=O)c1cc(S(N)(=O)=O)ccc1OC | inactive |  |
| COc1ccc(Oc2ncc3nc(-c4cccs4)c(=O)n(-c4ccccc4)c3n2)cc1 | inactive |  |
| Cc1nc2c([nH]1)c(=O)n(C)c(=O)n2Cc1ccco1 | inactive |  |
| COc1ccc(-n2c(=O)c(-c3cccc(F)c3)nc3cncnc32)cc1 | inactive |  |
| CS(=O)(=O)Nc1cccc(-c2ccc3ncnc(N4CCNCC4)c3c2)c1 | inactive |  |
| COc1cc(/C=C/C(=O)Nc2ccccc2C(F)(F)F)cc(OC)c1OC | inactive |  |
| CNc1ncncc1-c1ccc(C(=O)N(C)C)cc1 | inactive |  |
| COc1ccccc1N/C(=N/S(=O)(=O)c1ccc(C)cc1)c1ccc(Cl)cc1 | inactive |  |
| CCCc1nnc(NC(=O)CN2C(=O)C3C4C=CC(C4)C3C2=O)s1 (stereo unspecified) | inactive |  |
| COc1ccc(CNc2ncncc2-c2ccc(N(C)C)cc2)c(OC)c1 | 10 µM (active) |  |
| Cc1n[nH]c(=S)n1/N=C/c1ccccc1OCc1ccc(Cl)cc1 | inactive |  |
| CCC(=O)NNc1cc(=O)c2c(=O)n(C)c(=O)n(C)c2[nH]1 | inactive |  |
| CCSc1nnc(-c2ccc(Cl)cc2)c2ccccc12 | inactive |  |
| Clc1ccc(Cl)c(Nc2ccnc(SCc3ccccc3)n2)c1 |  | -0.772% [at 11.4 µM] |
| c1ccc(Nc2nc(-c3cccnc3)nc3ccccc23)cc1 | inactive |  |

| Compound | AC50 | activity, negative = inhibition |
| --- | --- | --- |
| CCc1c(O)nc2sc3ccccc3n2c1=O | inactive |  |
| Cc1nc(SCC(=O)Nc2c(C)n(C)n(-c3ccccc3)c2=O)nc(C)c1C | inactive |  |
| CC(=O)Nc1nnc(SCc2ccc(F)cc2)s1 | inactive |  |
| CN(C)Cc1ccccc1-c1cc(Nc2ccccc2)ncn1 | 12.6 µM (active) |  |
| CCOC(=O)c1nn(-c2ccccc2)c(-c2ccccc2)c1C(=O)c1ccccc1 | inactive |  |
| O=C(N/N=C/C1C(c2ccccc2)C1(Cl)Cl)c1cccc(Br)c1 (stereo unspecified) | 7.08 µM (active) |  |
| COc1ccc(-n2c(=O)c(-c3cccc(C#N)c3)nc3cnc(N4CCNCC4)nc32)cc1 | inactive |  |
| CCN1CCc2c(sc(NC(=S)NC(=O)c3ccccc3)c2C#N)C1 | inactive |  |
| CCN1CCN(C(c2ccccn2)c2c(NC(=O)c3ccccc3)sc(C)c2C)CC1 (stereo unspecified) | 14.1 µM (active) |  |
| Cc1cc(C)c(S(=O)(=O)N2CCN(c3ccc([N+](=O)[O-])c(NCC4CCCO4)c3)CC2)c(C)c1 (stereo unspecified) | inactive |  |
| CS(=O)(=O)Nc1ccc([N+](=O)[O-])cc1OC1CCCCC1 | 0.0501 µM (active) |  |
| CCN(CC)CCn1c(=S)[nH]c2cc3c(cc2c1=O)OCO3 | 0.631 µM (active) |  |
| COc1ccc(-c2noc(C3CCCN(C(=O)c4ccccc4OC)C3)n2)cc1OC (stereo unspecified) | inactive |  |
| CC(=O)OC[C@H]1O[C@@H](O/N=C(\C)CCN2CCCCc3nc(C)c(C)cc32)[C@H](OC(C)=O)[C@@H](OC(C)=O)[C@H]1OC(C)=O | 3.98 µM (active) |  |
| O=C(c1ccc(F)cc1)C1CCN(CCCCc2ccccc2)CC1 | 0.0126 µM (active) |  |
